Structures are written as SMILES. In all, about 400,000 compounds went through this assay and about 3,700 (0.93%) were called active. Inconclusive results (about 3%) are left out. The sample holds actives, similar compounds and a random draw of the others, so the mix is not that of the screen. A structure can be active in one record and inactive in another. A number with no mark means an inactive call. The call rests on the fitted dose curve; in most records, active means well fitted inhibition curve with a large enough effect; inconclusive means small, poorly fitted or top-dose-only effect, or another doubt; inactive means no such curve, though single readings can be large or run the other way.
On the % scale 0 is the no-effect control and ±100 the full control effect; potency means the concentration at half of the fitted maximal effect.

Chain of Vitamin D3 receptor (Homo sapiens) (P11473 whole entry, looked up): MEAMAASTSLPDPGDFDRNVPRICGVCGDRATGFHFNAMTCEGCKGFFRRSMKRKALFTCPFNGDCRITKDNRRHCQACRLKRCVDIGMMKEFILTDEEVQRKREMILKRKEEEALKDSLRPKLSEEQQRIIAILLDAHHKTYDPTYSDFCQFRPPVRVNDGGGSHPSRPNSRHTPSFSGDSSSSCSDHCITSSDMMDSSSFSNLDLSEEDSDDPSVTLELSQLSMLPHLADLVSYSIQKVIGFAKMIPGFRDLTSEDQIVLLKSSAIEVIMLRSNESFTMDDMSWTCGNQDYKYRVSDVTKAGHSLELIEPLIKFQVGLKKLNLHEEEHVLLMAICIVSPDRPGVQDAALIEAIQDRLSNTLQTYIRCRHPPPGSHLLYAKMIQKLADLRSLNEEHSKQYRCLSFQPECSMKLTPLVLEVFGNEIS

This experiment addresses Vitamin D3 receptor (Homo sapiens) (UniProt P11473). Description: Inhibitors of the vitamin D receptor (VDR): qHTS. As to conditions: VDR-SRC2-3 peptide fluorescence polarization, 2 h; max response, negative = inhibition: hits give low values. An excerpt:
The vitamin D receptor (VDR) is a ligand-activated transcription factor and is partially responsible for the regulation of the endocrine system. This includes the transcriptional regulation of genes involved in the production of the parathyroid hormone (PTH) and the regulation of the blood calcium level. High levels of PHT can cause hypercalcemia in the case of primary and tertiary hyperparathyroidism. The VDR-mediated gene regulation, activated by its ligand 1,25-dihydroxyvitamin D3 (1,25-(OH)2D3), is governed by the recruitment of coactivators. Our hypothesis is that small molecules, with the ability to inhibit the interaction between VDR and certain coactivators, are able to selectively modulate VDR-mediated transcription. Our long term objective is the application these VDR-coactivator inhibitors to study the role of VDR-coactivator binding for specific VDR regulated genes. Ultimately, these molecules can be developed into new treatments for hypercalcemic hyperparathyroidism. No small molecule or non-peptide inhibitors are known for the VDR-coactivator interaction.
In a collaboration between the University of Wisconsin, Milwaukee and the NIH Chemical Genomics Center (NCGC) a HTS-compatible enzymatic assay was developed. The assay uses fluorescence polarization as its read-out to measure the inhibition between VDR and coregulator peptide SRC2-3 exerted by small molecules. This assay was used to screen the NIH Molecular Libraries Small Molecule Repository (MLSMR).
NIH Chemical Genomics Center [NCGC]
NIH Molecular Libraries Probe Centers Network [MLPCN]
Assay Submitter (PI): Alexander Arnold, University of Wilwaukee
Both solutions are kept at 4 deg C and protected from light and dispensed using a Kalypsys dispenser. Then 23nl of compounds and controls are added with Kalypsys pintool. […] Plate is centrifuged at 1000 RPM for 15 seconds to remove any residual bubbles. The plate is then incubate at ambient room temperature for 2 hours.
In general terms: qHTS replaces the single test concentration by a dilution series.
Consider `O=C(c1cc(-c2ccc(O)cc2)on1)N1CCOCC1`, for which the max response, negative = inhibition is 4.52%.

`COc1ccc(CCNC(=O)CCCCn2c(=O)c3ccccc3n(Cc3ccccc3)c2=O)cc1OC`: the max response, negative = inhibition was -5.56%.

Consider `COC(=O)c1cccc(-n2[nH]nnc2=S)c1`, for which the Potency was 79.4 µM (active).

On to `CCCCCCCCCc1ccc(OCCOCCOCCOCCOCCOCCOCCOCCOCCO)cc1`, for which the max response, negative = inhibition was 1.96%.

On to `COc1cc(/C=C2/C(=O)NN(c3ccc(F)cc3)C2=O)cc([N+](=O)[O-])c1O`, for which the max response, negative = inhibition was -24.2%.

As to `COc1ccc(NC(=O)Cn2c(=O)n(CCC(C)C)c(=O)c3cccnc32)cc1Cl`, the max response, negative = inhibition is 11.2%.

Regarding `O=C(O)c1ccc2c(c1)C(=O)N(c1ccc(/C=C/C(=O)c3ccccc3)cc1)C2=O`, the Potency is 20 µM (active).

Regarding `CCOc1ccc(C(=O)CCC(=O)Nc2ccncc2)cc1`, the max response, negative = inhibition is -4.74%.

For `Cc1ccc(O)c(NC(=O)c2cc(-c3ccc(F)cc3)no2)c1`, the max response, negative = inhibition is 12%.

With `Cc1ccc2ccc3c(c2n1)NS(=O)(=O)c1ccccc1-3`, the max response, negative = inhibition was -4.3%.

In the case of `CCc1nn(CC(=O)N2CCN(c3ccc(Cl)cc3)CC2)c(=O)c2cc3occc3n12`, the max response, negative = inhibition was 22.3%.

As for `CN(Cc1ccco1)c1cc(-c2ccccc2C(F)(F)F)ncn1`, the Potency was 39.8 µM (active).

As to `Oc1ccccc1N1CCN(c2ncnc3sc(-c4ccccc4)cc23)CC1`, the Potency is 22.4 µM (active).

With `Cc1ccccc1C1=N/C(=C/c2cccnc2)C(=O)O1`, the Potency was 70.8 µM (active).

For `Cc1ccc(C(=O)Nc2ccc3[nH]c(=O)c(=O)[nH]c3c2)cc1`, the max response, negative = inhibition was -3.19%.

Turning to `COc1ccc(Cn2c(=O)[nH]c3cc(C(=O)N4CCN(C(=O)c5ccco5)CC4)ccc3c2=O)cc1`, the max response, negative = inhibition is -6.06%.

With `O=C(c1csnn1)N1CCC[C@@]2(CCN(Cc3nccs3)C2)C1`, the max response, negative = inhibition was 1.05%.

`CC(=O)c1ccc(NS(=O)(=O)c2ccc(-c3cc(C)no3)s2)cc1`: the max response, negative = inhibition was -0.0795%.

Turning to `COc1ccc(CC(=O)NCC(=O)N/N=C/c2cc(Br)ccc2OC)cc1`, the max response, negative = inhibition was 13.7%.

Regarding `Cc1ccc(-c2nn(CC(C)(C)C)c3ncnc(N)c23)cc1`, the max response, negative = inhibition is -0.691%.

Turning to `COc1ccc(S(=O)(=O)Nc2ccccc2C(=O)N2CCCC2)cc1C`, the max response, negative = inhibition is 4.61%.

For `COc1cc(OC)c2c(c1Cl)OC1(C2=O)C(O)=CC(=O)CC1C` (configuration not stated), the max response, negative = inhibition is 1.06%.

Consider `O=C(COC(=O)/C=C/c1cn(-c2ccccc2)nc1-c1cccnc1)Nc1ccc(Cl)cc1Cl`, for which the max response, negative = inhibition was -8.09%.

Take `O=C(c1cccc(Cl)c1)N1CCN(CCc2ccncc2)CC1`: the max response, negative = inhibition was 9.31%.

For the molecule `CN(C)S(=O)(=O)N1CCC(Oc2cccc(C(=O)NCCCC3CCCC3)c2)CC1`, the Potency is 28.2 µM (active).

For the molecule `CCOc1ccccc1CNC(=O)c1cnc2c(-c3ccc(OCC)c(OCC)c3)c(C)nn2c1C`, the max response, negative = inhibition was 12.6%.

On to `CCc1cc2c(cc3c(=O)n(CC(=O)NCc4cccc(Cl)c4)nc(CC)n32)s1`, for which the max response, negative = inhibition was -17.2%.

Turning to `COc1cc(C(=O)N2CCN(c3ccc(Nc4ccc(C)cc4)nn3)CC2)cc(OC)c1OC`, the max response, negative = inhibition is 13.1%.

In the case of `COc1ccc(Cn2ccn(Cc3cccc(OC)c3)c(=O)c2=O)cc1`, the max response, negative = inhibition was 6.97%.

As for `Oc1cc(O)c2c(c1)OC(c1ccc(O)c(O)c1)C(O)C2` (configuration not stated), the Potency is 35.5 µM (active) and the max response, negative = inhibition was -19.6%.

As for `CCOCCCNC(=O)c1c(NC(=O)Cc2coc3ccc(C)cc23)sc2c1CCC2`, the max response, negative = inhibition is 8.22%.

With `CC(C)(C)c1ccc(C(=O)Nc2ccc3c(c2)CCCN3C(=O)c2cccs2)cc1`, the max response, negative = inhibition was -1.02%.

On to `CCOc1ccc(N(CC)C(=O)c2cc3c(=O)oc4ccccc4c3s2)cc1`, for which the max response, negative = inhibition is -18%.

For the molecule `Cc1ccc(S(=O)(=O)N2CCOCC2)cc1C(=O)Nc1ccccc1N1CCCC1`, the max response, negative = inhibition was -16.8%.

As to `Cc1ccc(C(=O)Nc2nc(-c3ccccc3)ns2)cc1`, the max response, negative = inhibition was 2.63%.

Consider `COc1ccccc1CNc1nccn(-c2ccc(F)cc2)c1=O`, for which the max response, negative = inhibition is 6.76%.

For the molecule `CCCN(CCC)CCCNC(=O)Cn1cc2c(n1)-c1c(oc(C(=O)N3CCCC3)c1C)CC2`, the max response, negative = inhibition is 4.81%.

Regarding `CCc1ccc(NC(=O)CN2CCSc3ccc(S(=O)(=O)N4CCCC4)cc32)cc1`, the max response, negative = inhibition is 9.86%.

Consider `CCN(CC)C(=O)CSc1nnc(CNc2ccc(F)cc2)n1Cc1ccco1`, for which the max response, negative = inhibition was 6.05%.

Take `Cc1ccccc1CCNC(=O)C1CCN(c2nc3ccccc3nc2C(F)(F)F)CC1`: the max response, negative = inhibition is 5.88%.

Take `CCOc1cccc2cc(-c3cn4c(n3)sc3cc(C)ccc34)c(=O)oc12`: the max response, negative = inhibition was 10.9%.

As to `Cc1cccc(Nc2cc(C)nc(-n3nc(C)cc3C)n2)c1`, the max response, negative = inhibition is 8.15%.

With `Cc1ccc(Cl)cc1N1CCN(C(=O)c2cn(C)c3ccc(S(=O)(=O)N(C)C4CCCCC4)cc3c2=O)CC1`, the max response, negative = inhibition was -5.35%.

For the molecule `CC(Sc1nnc2c(n1)C1CCC2(C)C1(C)C)C(=O)Nc1ccccc1` (configuration not stated), the max response, negative = inhibition was -21.5%.

On to `COc1ccc(NC(=O)CCCc2nnc3n(CCC(C)C)c(=O)c4sccc4n23)c(OC)c1`, for which the max response, negative = inhibition is -1.71%.

`CCN(CC)c1ccc(NC(=O)Cn2nc3c(cc2=O)CCCC3)c(C)c1`: the max response, negative = inhibition is 2.95%.

In the case of `CCOC(=O)c1c(NC(=O)Cc2coc3ccc(CC)cc23)sc2c1CCC2`, the max response, negative = inhibition is 2.49%.

With `CCc1nnc(NC(=O)C2CC(=O)N(c3ccc4c(c3)OCCO4)C2)s1` (configuration not stated), the Potency is 56.2 µM (active).

As for `OCC(CO)NC1C[C@](O)(CO)[C@@H](O)[C@H](O)[C@H]1O` (some centres not stated), the max response, negative = inhibition is 1.5%.

Regarding `CCCCc1ccc(NC(=O)CN2C(=O)NC(Cc3ccccc3)C2=O)cc1` (configuration not stated), the max response, negative = inhibition was 3.7%.

For the molecule `Cc1cc(C)cc(C(=O)NC2C(=O)N3C(C(=O)O)=C(CSc4nnc(C)s4)CSC23)c1` (configuration not stated), the Potency is 79.4 µM (active).

As to `O=C(/C=C/c1ccc(Cl)cc1Cl)c1cccnc1`, the Potency was 20 µM (active).

In the case of `CCc1ccccc1N1CC(c2nc3ccccc3n2CCCCOc2ccccc2)CC1=O` (configuration not stated), the max response, negative = inhibition is 13.5%.

In the case of `COc1ccc(Cn2c(=O)n(-c3ccccc3C)c(=O)c3c4c(sc32)CN(C(C)=O)CC4)cc1`, the max response, negative = inhibition was 7.19%.

As to `COCCn1c(=O)c(-c2ccccc2)nc2cnc(N3CCOCC3)nc21`, the max response, negative = inhibition was 8.94%.

As for `CCOC(=O)c1c(NC(=O)c2ccc(S(=O)(=O)N(CC)CC)cc2)sc2c1CCCCC2`, the max response, negative = inhibition is -15.3%.
